This note sets out measurements from ChEMBL document CHEMBL3988442, “University of Dundee, Small-Polar-MMV Screening Library” (2021).

For some of these results: Entries with a potency or affinity are not part of this list.

Common to all, as to set-up: scale not given: direction of the effect not stated beside the values
The target in test [1] is Protein translocase subunit SecA (Escherichia coli (strain K12)) (UniProt P10408). In words: Assay to Identify E. coli SecA ATPase Inhibitors. The class given is functional. Conditions: 30 µM.
Test [2] deals with T1, Ubiquitin-activating enzyme e1, putative (Leishmania donovani (strain BPK282A1)) (UniProt E9BSI1).
T1 sequence (whole entry): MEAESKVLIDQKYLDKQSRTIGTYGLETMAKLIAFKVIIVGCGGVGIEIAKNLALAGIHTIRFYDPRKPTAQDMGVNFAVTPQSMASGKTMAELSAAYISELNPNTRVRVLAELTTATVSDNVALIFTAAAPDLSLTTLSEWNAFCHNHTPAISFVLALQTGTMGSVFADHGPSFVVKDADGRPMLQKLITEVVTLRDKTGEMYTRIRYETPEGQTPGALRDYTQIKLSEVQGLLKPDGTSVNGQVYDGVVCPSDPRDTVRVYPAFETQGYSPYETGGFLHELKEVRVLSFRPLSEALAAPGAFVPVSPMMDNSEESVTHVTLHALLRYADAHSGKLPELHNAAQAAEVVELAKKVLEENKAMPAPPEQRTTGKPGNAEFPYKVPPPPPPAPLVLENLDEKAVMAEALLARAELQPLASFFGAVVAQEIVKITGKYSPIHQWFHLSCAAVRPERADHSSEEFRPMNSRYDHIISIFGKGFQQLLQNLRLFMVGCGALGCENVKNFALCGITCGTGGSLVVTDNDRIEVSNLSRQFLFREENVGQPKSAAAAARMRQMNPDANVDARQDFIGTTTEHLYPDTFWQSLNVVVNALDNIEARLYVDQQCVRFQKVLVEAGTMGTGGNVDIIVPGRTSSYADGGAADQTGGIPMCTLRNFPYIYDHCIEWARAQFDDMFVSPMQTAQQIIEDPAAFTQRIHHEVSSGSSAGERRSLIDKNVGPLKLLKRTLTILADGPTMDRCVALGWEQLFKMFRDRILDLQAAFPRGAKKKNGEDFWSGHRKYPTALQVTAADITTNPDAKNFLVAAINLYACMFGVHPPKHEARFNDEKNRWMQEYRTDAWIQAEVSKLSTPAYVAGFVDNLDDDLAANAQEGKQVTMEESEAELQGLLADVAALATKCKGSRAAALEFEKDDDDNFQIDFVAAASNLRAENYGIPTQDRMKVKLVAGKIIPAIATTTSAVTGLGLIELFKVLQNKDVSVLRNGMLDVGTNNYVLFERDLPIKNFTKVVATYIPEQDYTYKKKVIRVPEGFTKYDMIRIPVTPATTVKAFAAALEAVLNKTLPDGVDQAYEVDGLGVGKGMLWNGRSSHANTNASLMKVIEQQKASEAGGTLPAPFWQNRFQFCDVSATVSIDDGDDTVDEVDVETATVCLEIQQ
In words: Leishmania donovani Ubiquitin Activating Enzyme (LdE1). It is filed as functional. Conditions: 30 µM.

Test [3] deals with AMP-activated protein kinase, AMPK (Homo sapiens) (UniProt P54646+O43741+P54619+Q9UGJ0+Q9Y478+Q13131+Q9UGI9). In words: AMP-dependent Kinase enzyme assay. An in vitro enzyme assay that detects ADP turnover that is directly proportional to AMPK activity. This uses naive AMPK that is activated during the assay with MK-8722. It is filed as functional. Conditions: 30 µM.
Test [4] has as its target Sialic acid-binding Ig-like lectin 9 (Homo sapiens) (UniProt Q9Y336). In words: Hs-Siglec9 ALPHAscreen SOP 20170721. Particulars: 10 µM. (In Alpha technology, singlet oxygen from a donor bead excites a nearby acceptor bead.)
The next test concerns Trypanosoma cruzi. Nature of the test: Trypanosoma cruzi phosphomannomutase and mannose-1-phosphate guanylyltransferase assay. It is filed as functional. Particulars: 10 µM.
For test [5], the target named is T2, Arginase-2, mitochondrial (Homo sapiens) (UniProt P78540).
T2 sequence (whole entry): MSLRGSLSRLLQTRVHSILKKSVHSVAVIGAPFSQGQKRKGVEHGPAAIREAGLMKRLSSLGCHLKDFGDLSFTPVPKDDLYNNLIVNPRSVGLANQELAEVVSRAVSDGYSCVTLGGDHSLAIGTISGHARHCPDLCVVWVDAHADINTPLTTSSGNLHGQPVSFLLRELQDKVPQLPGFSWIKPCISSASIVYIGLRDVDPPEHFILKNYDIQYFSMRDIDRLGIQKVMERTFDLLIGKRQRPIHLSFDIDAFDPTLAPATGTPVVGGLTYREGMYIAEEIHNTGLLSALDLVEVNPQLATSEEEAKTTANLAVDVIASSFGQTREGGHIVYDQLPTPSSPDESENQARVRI
In words: in vitro enzyme assay to detect the production of urea directly proportional to the activity of Arginase II. Note: in the data most compounds retested in dose-response had high values. The class given is functional. Conditions: 33.3 µM.

Test [6] deals with T3, Proteasome subunit beta (Trypanosoma cruzi) (UniProt O96673).
T3 sequence (whole entry): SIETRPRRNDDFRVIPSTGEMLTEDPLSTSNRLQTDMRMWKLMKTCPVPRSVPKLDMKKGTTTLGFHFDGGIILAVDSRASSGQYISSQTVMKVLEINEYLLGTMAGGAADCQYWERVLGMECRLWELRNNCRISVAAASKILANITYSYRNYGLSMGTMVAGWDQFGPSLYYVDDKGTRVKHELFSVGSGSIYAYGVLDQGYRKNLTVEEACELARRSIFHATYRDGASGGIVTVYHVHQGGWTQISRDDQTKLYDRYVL
In words: Trypanosoma cruzi proteasome chymotrypsin-like activity (TcProtChymo) assay. Note: in the data most compounds retested in dose-response had high values. The class given is functional. Particulars: 9.37 µM.

For another test, the species on record is Homo sapiens. In words: To identify inhibition of the IFN signalling (Jak-Stat) pathway via expression of an eGFP reporter gene under the control of an IFN-stimulated response element (ISRE) containing MxA promoter. It is filed as functional. Conditions: 30 µM.
Test [7] deals with T4, Tyrosyl-tRNA synthetase, putative (Trypanosoma cruzi (strain CL Brener)) (UniProt Q4DSP6).
T4 sequence (whole entry): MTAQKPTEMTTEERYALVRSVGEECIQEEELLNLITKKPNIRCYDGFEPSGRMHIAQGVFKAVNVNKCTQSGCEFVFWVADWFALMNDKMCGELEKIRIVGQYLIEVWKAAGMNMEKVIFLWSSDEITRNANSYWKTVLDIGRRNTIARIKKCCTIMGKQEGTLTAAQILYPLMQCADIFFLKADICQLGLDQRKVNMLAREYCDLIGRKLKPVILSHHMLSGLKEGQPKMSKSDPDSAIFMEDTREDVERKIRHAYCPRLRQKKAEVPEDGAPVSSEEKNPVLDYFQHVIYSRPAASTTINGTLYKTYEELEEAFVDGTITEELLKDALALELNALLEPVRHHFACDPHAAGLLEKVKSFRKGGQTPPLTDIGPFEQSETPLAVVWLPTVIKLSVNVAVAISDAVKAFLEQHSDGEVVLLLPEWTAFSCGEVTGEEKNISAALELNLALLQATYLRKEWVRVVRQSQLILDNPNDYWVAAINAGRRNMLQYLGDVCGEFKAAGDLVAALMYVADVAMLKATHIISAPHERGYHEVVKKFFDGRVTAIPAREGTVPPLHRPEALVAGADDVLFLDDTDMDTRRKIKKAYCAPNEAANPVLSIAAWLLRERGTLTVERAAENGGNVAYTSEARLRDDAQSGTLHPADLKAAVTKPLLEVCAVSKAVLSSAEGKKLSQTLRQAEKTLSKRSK
In words: Trypanosoma cruzi tyrosyl tRNA synthetase (TcYRS) _High Tyrosine SOP. Note: in the data most compounds retested in dose-response had high values. It is filed as functional. Conditions: 30 µM.

Test [8] concerns the target T4, Tyrosyl-tRNA synthetase, putative (Trypanosoma cruzi (strain CL Brener)). In words: Trypanosoma cruzi tyrosyl tRNA synthetase (TcYRS) SOP. The class given is functional. Conditions: 30 µM.
Test [9] deals with Chromo domain-containing protein 1 (Saccharomyces cerevisiae (strain ATCC 204508 / S288c) (Baker's yeast)) (UniProt P32657). In words: ScCHD-1 Enzyme Inhibition Assay. Note: in the data most compounds retested in dose-response had high values. The class given is functional. Particulars: 30 µM.
Sequence of Chromo domain-containing protein 1 (Saccharomyces cerevisiae (strain ATCC 204508 / S288c) (Baker's yeast)) (P32657 whole entry, the tested form may be a part): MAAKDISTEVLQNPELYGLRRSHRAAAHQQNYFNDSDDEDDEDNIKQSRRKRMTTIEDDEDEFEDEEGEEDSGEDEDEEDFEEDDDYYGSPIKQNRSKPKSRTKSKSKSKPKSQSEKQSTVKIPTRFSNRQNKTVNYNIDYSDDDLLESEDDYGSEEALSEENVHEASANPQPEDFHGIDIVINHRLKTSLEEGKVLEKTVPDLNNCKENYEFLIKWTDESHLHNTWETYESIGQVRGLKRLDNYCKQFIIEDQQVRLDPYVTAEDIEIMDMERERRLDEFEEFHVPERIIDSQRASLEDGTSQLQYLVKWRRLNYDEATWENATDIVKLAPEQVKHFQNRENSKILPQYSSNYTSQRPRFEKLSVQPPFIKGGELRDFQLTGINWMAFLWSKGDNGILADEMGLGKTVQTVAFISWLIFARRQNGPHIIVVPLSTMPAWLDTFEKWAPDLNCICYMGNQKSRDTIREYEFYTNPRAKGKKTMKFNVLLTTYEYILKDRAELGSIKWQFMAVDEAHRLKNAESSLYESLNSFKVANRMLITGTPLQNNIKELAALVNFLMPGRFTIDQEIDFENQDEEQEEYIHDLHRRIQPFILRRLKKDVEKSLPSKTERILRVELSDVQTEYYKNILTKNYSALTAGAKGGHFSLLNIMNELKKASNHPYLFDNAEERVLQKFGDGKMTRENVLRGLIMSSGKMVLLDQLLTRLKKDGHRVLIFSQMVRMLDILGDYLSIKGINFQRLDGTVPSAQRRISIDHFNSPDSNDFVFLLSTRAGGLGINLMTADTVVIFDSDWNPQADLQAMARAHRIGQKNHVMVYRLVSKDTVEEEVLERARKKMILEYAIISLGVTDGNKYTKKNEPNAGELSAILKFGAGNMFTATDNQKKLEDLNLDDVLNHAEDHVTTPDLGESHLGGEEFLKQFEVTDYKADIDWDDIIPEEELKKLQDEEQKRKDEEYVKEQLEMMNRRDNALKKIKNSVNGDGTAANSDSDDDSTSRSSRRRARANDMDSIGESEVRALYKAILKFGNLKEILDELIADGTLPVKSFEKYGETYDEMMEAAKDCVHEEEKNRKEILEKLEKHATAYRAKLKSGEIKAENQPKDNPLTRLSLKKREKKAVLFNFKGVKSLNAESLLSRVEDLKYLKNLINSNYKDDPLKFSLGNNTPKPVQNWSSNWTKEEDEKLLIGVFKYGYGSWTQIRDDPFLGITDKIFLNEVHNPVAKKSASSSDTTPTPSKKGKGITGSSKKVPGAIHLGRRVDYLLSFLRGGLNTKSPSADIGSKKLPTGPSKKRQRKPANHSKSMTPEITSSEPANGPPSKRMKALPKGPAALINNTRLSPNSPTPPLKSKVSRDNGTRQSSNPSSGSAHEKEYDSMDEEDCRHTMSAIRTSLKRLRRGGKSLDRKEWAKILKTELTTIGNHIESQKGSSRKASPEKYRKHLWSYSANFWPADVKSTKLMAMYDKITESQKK

Sequence of Protein translocase subunit SecA (Escherichia coli (strain K12)) (P10408 whole entry): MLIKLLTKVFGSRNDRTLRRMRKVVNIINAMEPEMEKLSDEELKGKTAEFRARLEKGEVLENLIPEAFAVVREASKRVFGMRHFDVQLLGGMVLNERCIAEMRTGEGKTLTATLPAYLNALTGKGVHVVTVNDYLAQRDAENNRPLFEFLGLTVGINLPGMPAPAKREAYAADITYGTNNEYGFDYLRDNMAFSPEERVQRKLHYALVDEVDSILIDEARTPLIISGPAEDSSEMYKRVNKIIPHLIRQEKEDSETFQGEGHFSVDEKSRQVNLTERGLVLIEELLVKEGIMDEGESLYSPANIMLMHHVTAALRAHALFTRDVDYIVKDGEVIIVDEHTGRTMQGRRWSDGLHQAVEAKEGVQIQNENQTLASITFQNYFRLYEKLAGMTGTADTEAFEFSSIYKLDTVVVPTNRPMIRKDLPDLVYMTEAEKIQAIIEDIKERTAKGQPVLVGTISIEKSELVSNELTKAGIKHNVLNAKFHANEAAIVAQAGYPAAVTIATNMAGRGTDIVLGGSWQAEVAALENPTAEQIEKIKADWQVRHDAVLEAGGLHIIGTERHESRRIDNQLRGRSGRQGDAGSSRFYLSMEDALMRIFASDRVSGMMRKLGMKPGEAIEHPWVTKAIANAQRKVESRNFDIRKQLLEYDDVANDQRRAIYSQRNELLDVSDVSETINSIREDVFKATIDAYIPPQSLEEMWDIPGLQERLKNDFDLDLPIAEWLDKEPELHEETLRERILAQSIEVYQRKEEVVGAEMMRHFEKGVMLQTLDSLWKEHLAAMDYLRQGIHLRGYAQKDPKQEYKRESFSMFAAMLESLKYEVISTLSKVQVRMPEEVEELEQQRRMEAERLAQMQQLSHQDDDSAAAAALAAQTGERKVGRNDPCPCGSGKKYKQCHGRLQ
Sequence of Sialic acid-binding Ig-like lectin 9 (Homo sapiens) (Q9Y336 whole entry): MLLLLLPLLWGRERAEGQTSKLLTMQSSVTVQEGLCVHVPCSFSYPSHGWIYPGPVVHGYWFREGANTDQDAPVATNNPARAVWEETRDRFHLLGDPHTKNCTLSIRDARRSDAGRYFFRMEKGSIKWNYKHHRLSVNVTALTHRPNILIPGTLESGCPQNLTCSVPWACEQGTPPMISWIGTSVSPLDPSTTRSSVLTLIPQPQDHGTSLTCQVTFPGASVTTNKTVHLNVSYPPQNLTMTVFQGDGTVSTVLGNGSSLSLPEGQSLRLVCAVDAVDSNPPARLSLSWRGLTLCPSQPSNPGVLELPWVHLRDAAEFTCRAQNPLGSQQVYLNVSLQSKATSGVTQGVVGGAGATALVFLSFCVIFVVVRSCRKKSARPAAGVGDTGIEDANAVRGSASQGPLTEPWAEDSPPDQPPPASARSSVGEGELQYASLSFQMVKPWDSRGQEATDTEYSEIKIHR

For `CC(C(=O)NCCN1CCCCCC1)n1cncn1` (stereo not drawn), the Percent Effect in test [1] was -5.19%; in test [2], 13.2%; in test [3], -5.03%; in test [4], 2.07%; in the test on Trypanosoma cruzi, 4.76%; in test [5], 1.8%. Further, the Percent Effect in test [6] was 3.98%; in the test listed under Homo sapiens, -5.88%; in test [7] it was 4.43%; in [8], 13.6%; in [9] it was -5.88%.

`COCCN(CCc1ccccc1)Cc1nc2c(cnn2C)c(=O)[nH]1`: the Percent Effect in [1] was -1.78%; in [2], 13.5%; in test [3], 1.09%; in [4], 15.2%; in the test with Trypanosoma cruzi, 1.04%; in test [5], -2.81%. Besides, the Percent Effect in [6] was -0.36%; in the test filed under Homo sapiens, -11.6%; in test [7] it was 7.39%; in test [8], 18.5%; in test [9], -9.44%.

Turning to `CC(C)C(=O)N1CCC(c2nc(O)cc(-c3ccncc3)n2)CC1`, the Percent Effect was -5% in test [1]; 25.7% in [2]; 5.51% in test [3]; -2.98% in test [4]; 3.16% in the test on Trypanosoma cruzi; -2.09% in test [5]. Besides, the Percent Effect in [6] was 10.9%; in the test filed under Homo sapiens, 14.4%; in [7], 5.38%; in [8], 11.7%; in test [9], -14.2%.

As to `CCc1nccn1C1CCCN(C(=O)Cc2n[nH]c3ccccc23)C1` (stereo not drawn), the Percent Effect in [1] is -3.99%; in test [2] it was 3.8%; in [3] it was 8.48%; in test [4], 8.66%; in the test on Trypanosoma cruzi it was -4.62%; in [5], 3.66%. The Percent Effect in test [6] was -0.858%; in the test filed under Homo sapiens, 1.26%; in test [7], 2.08%; in test [8], 15.2%; in test [9], -2.38%.

For `Cc1cccc(CN2C[C@@H]3COC[C@]3(COc3ccc(C#N)cn3)C2)n1`, the Percent Effect in test [1] was -2.98%; in [2], -8.22%; in [3], -1.47%; in [4] it was 2.28%; in the test on Trypanosoma cruzi it was 10.1%; in test [5] it was -1.2%. Also, the Percent Effect is 3.34% in test [6]; 4.74% in the test filed under Homo sapiens; 0% in test [7]; 8.64% in test [8]; -0.121% in test [9].

As for `Cc1nc(NC(=O)CNC(=O)c2c(F)cccc2Cl)n[nH]1`, the Percent Effect in test [1] was -5.26%; in test [2], 13.2%; in test [3], 2.15%; in [4], 2.44%; in the test with Trypanosoma cruzi, 3.21%; in test [5] it was -3.55%. The Percent Effect in [6] was 9.11%; in the test filed under Homo sapiens, 3.8%; in [7] it was 1.06%; in test [8], 7.79%; in test [9] it was -1.65%.

Regarding `CC(C)OCCC(=O)N(C)CCCc1cc(-c2ccccc2)no1`, the Percent Effect in [1] was 2.05%; in test [2], 18.9%; in test [3], 5.99%; in [4], -0.12%; with Trypanosoma cruzi, -8.08%; in test [5] it was -1.66%. Besides, the Percent Effect in test [6] was 13.3%; in the test listed under Homo sapiens, 22%; in test [7], -1.98%; in [8], 3.66%; in [9] it was -5.36%.

On to `COCCN(C)C[C@@H]1CN(C(=O)c2ccoc2)C[C@@H]1CO`, for which the Percent Effect in [1] was -3.19%; in test [2], 2.7%; in test [3], -0.15%; in test [4], 1.89%; in the test on Trypanosoma cruzi it was 6.56%; in test [5], -1.43%. Further, the Percent Effect in test [6] is 5.34%; in the test listed under Homo sapiens, 4.14%; in test [7] it was 6.88%; in [8], 9.76%; in [9], -2.44%.
